Results reported in the supplement of paper PMC6992640.
± gives the standard deviation of the averaged measurements.

test system: WHIM2 (cells of a triple-negative basal-like breast cancer xenograft); assay: cell viability (% of vehicle); higher = less cytotoxic; details: 10 µM; 72 h
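Further: PDX cells carrying CMV promoter-driven luciferase, viability read as total photon flux per second by IVIS imaging following D-luciferin, vehicle control 0.1% DMSO.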

| SMILES | cell viability |
| --- | --- |
| Cc1nc2c([nH]1)CCN(C(=O)c1ccc(NC(=O)c3ccccc3-c3ccccc3)cc1)c1ccccc1-2.Cl [Conivaptan HCl] | 104 ± 22 |
| COc1nc(C)nc(Cl)c1NC1=NCCN1 [Moxonidine] | 116 ± 12 |
| CC(=O)OCC(=O)NCCCOc1cccc(CN2CCCCC2)c1.Cl [Roxatidine Acetate HCl] | 106 ± 3.1 |
| Clc1ccc2c(c1)C(N1CCNCC1)=Nc1ccccc1O2 [Amoxapine] | 91.7 ± 7.3 |
| CCCNS(=O)(=O)Nc1ncnc(OCCOc2ncc(Br)cn2)c1-c1ccc(Br)cc1 [Macitentan] | 77.1 ± 37 |
| OCC(O)C(O)C(O)CO (configuration not stated) [Xylitol] | 90.3 ± 14 |
| CCCc1ncc(C[n+]2ccccc2C)c(N)n1.Cl.[Cl-] [Amprolium HCl] | 110 ± 7.3 |
| Cc1c(O)c(=O)ccn1C [Deferiprone] | 144 ± 12 |
| NC(=O)N1c2ccccc2CC(=O)c2ccccc21 [Oxcarbazepine] | 91.2 ± 2.1 |
| CCC(C)C(=O)OC1CCC=C2C=CC(C)C(CCC3CC(O)CC(=O)O3)C21 (configuration not stated) [Mevastatin] | 86.8 ± 15 |
| CC(=O)OC1(C(C)=O)CCC2C3CC(C)C4=CC(=O)CCC4(C)C3CCC21C (configuration not stated) [Medroxyprogesterone acetate] | 87.8 ± 5.8 |
| CNC(C)C1CCC(N)C(OC2C(N)CC(N)C(OC3OCC(C)(O)C(NC)C3O)C2O)O1.O=S(=O)(O)O (configuration not stated) [Gentamycin Sulfate] | 72.4 ± 2 |
| COc1ccc(CC2c3cc(OC)c(OC)cc3CC[N+]2(C)CCC(=O)OCCCCCOC(=O)CC[N+]2(C)CCc3cc(OC)c(OC)cc3C2Cc2ccc(OC)c(OC)c2)cc1OC.O=S(=O)([O-])c1ccccc1.O=S(=O)([O-])c1ccccc1 (configuration not stated) [Cisatracurium Besylate] | 65.1 ± 7.3 |
| NCCCCCC(=O)O [(6-)ε-Aminocaproic acid] | 101 ± 24 |
| CC12CCC3=C4CCC(=O)C=C4CCC3C1CCC2(O)CC#N (configuration not stated) [Dienogest] | 105 ± 6.8 |
| COC(=O)Nc1nc2ccc(S(=O)c3ccccc3)cc2[nH]1 (configuration not stated) [Oxfendazole] | 87 ± 7.4 |
| Cc1cn(C2CC(N=[N+]=[N-])C(CO)O2)c(=O)[nH]c1=O (configuration not stated) [Zidovudine] | 98.22 ± 0.63 |
| CCN(CCO)CCCC(C)Nc1ccnc2cc(Cl)ccc12.O=S(=O)(O)O (configuration not stated) [Hydroxychloroquine Sulfate] | 70.8 ± 2.9 |
| CC1(C)SC2C(NC(=O)C(N)c3ccccc3)C(=O)N2C1C(=O)[O-].[Na+] (configuration not stated) [Ampicillin] | 77.9 ± 1.1 |
| CC(O)(P(=O)(O)O)P(=O)(O)O [Etidronate] | 150 ± 2.7 |
| CCCNC(C)C(=O)Nc1ccccc1C.Cl (configuration not stated) [Prilocaine hydrochloride] | 102 ± 6.2 |
| CN(C)CCC=C1c2ccccc2CCc2ccccc21.Cl [Amitriptyline HCl] | 100 ± 1.1 |
| CN1CCC(=C2c3ccccc3CC(=O)c3sccc32)CC1.O=C(O)C=CC(=O)O [Ketotifen Fumarate] | 84.4 ± 3.9 |
| CCOc1ccc2ccccc2c1C(=O)NC1C(=O)N2C1SC(C)(C)C2C(=O)[O-].O.[Na+] (configuration not stated) [Nafcillin Sodium] | 101 ± 3.8 |
| Nc1ccc(S(=O)(=O)c2ccc(N)cc2)cc1 [Dapsone] | 115 ± 8.2 |
| Nc1nc(=O)c2ncn(COC(CO)CO)c2[nH]1 [Ganciclovir] | 93.5 ± 46 |
| FC(F)(F)c1ccc(C=Cc2nc(COc3ccc(CCCCn4ccnn4)cc3)co2)cc1 [Mubritinib (TAK 165)] | 120 ± 31 |
